Data on 39 compounds can be found in PubChem BioAssay (NCI).

Assay [1] can be described thus: NCI Yeast Anticancer Drug Screen. Data for the rad50 strain (AID 155).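 Note: 0% = growth of vehicle-only cultures of the same strain.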 The following applies: S. cerevisiae rad50 strain growth inhibition, hits give high values; at 50.0 µM unless noted. In a few lines: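 Readout: growth inhibition relative to vehicle-treated cultures. Compound exposure was carried out in a genetically defined yeast strain deficient in DNA damage repair.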

Assay [2] can be described thus: NCI Yeast Anticancer Drug Screen. Data for the mec2-1 strain (AID 157). As to conditions: S. cerevisiae mec2-1 strain, hits give high values; at 50.0 µM unless noted. In a few lines:
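Vehicle-treated cultures served as reference for growth inhibition of compound-exposed mec2-1 yeast.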

Assay [3] in a line: NCI Yeast Anticancer Drug Screen. Data for the sgs1 mgt1 strain (AID 161).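 Note: 0% = growth of cultures given vehicle only.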 The following applies: S. cerevisiae sgs1 mgt1 strain, hits give high values; at 50.0 µM unless noted. The gist of the method: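 Test agents were incubated with a DNA-repair-mutant yeast strain. Growth was then read and compared against vehicle-treated controls.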
Assay [4] is described as follows: NCI Yeast Anticancer Drug Screen. Data for the cln2 rad14 strain (AID 165).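 Note: 0% = growth equal to vehicle treated cultures.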 As to conditions: S. cerevisiae cln2 rad14 strain, hits give high values; at 50.0 µM unless noted. In a few lines: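 Each compound was tested on cln2 rad14 yeast. Inhibition of growth was calculated against vehicle-exposed controls.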
Assay [5] can be described thus: NCI Yeast Anticancer Drug Screen. Data for the bub3 strain (AID 167). As to conditions: S. cerevisiae bub3 mutant strain, hits give high values; at 50.0 µM unless noted. In a few lines:
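Readout: yeast growth inhibition, expressed relative to vehicle-only wells. The test organism is a mutant strain from a panel with lesions in DNA repair or checkpoint genes.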

Assay [6] in a line: NCI Yeast Anticancer Drug Screen. Data for the mlh1 rad18 strain (AID 175). As to conditions: S. cerevisiae mlh1 rad18 strain growth inhibition, hits give high values; at 50.0 µM unless noted. The gist of the method:
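Vehicle-treated cultures served as the reference for growth inhibition in a yeast strain carrying DNA damage repair alterations exposed to each compound.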

“And” between values parts separate entries of the source, which are not always exact repeats. Equal entries are not always repeated. This is part of a sample that, as a whole, favours compounds with a hit. Of some 79,000 tested, about 15% had one in any assay. A number with no mark means an inactive call. The source made the active and inactive calls. Cut-off read from the data, not from the text of the source: active = growth inhibition above about 70%; inactive = the rest.

As to `CC(C)C(=O)NS(=O)(=O)c1ccccc1`, the growth inhibition in assay [1] is -14.6%; in assay [2] it was -3.8%; in assay [3], 0.5%; in assay [4], -7.55%; in assay [5], -14.4%; in assay [6], -27.9%.
On to `Cn1cnc([N+](=O)[O-])c1Sc1ncn[nH]1`, for which the growth inhibition was -3.45% and 6% in assay [1]; 3.3% and -1.85% in assay [2]; 8.45% and 2.6% in assay [3]; 0.35% and 24.6% in assay [4]; 4% and 21.8% in assay [5]; -54.3% and 0.9% in assay [6].
For the compound `N#CCCCCCOCCOCCOCCOCCOCCCCCC#N`, the growth inhibition in assay [1] is 12.8%; in assay [2], 12.9%; in assay [3], -10.2%; in assay [4], 12.7%; in assay [5], -1.75%; in assay [6] it was 18.6%.
As to `NNC(=O)CCC(=O)O`, the growth inhibition in assay [1] is 0.75%; in assay [2], -0.5%; in assay [3] it was 1.7%; in assay [4], -3.6%; in assay [5], 12.7%; in assay [6], -15.6%.
Turning to `COC1/C=C/OC2(C)Oc3c(C)c(O)c4c(c3C2=O)C(N)=C(NC2CC2)C(=NC(=O)/C(C)=C\C=C\C(C)C(O)C(C)C(O)C(C)C(OC(C)=O)C1C)C4=O` (centres undefined), the growth inhibition in assay [1] is 15.7%; in assay [2], 32.7%; in assay [3] it was 41.2%; in assay [4], 49%; in assay [5], 31.9%; in assay [6], 33.1%.
Consider `CC(C)(C)NC(=O)C(Br)c1ccccc1` (centres undefined), for which the growth inhibition is 0.05% in assay [1]; 23.1% in assay [2]; 33.8% in assay [3]; -2.25% in assay [4]; 54.1% in assay [5]; 16% in assay [6].
`O=C(O)CCCCC1CCCCC1`: the growth inhibition in assay [1] was 53.1%; in assay [2], 17.1%; in assay [3], 38.8%; in assay [4], 17.1%; in assay [5], 33.6%; in assay [6] it was 43.1%.
For the compound `O=C(c1ccc(Cl)cc1)c1ccc(OCCCOc2ccc(C(=O)c3ccc(Cl)cc3)cc2Cl)c(Cl)c1`, the growth inhibition is 9.55% in assay [1]; -7.95% in assay [2]; -2.35% in assay [3]; -46.9% in assay [4]; -20.3% in assay [5]; 2.15% in assay [6].
Turning to `CN(C)c1nc(S(C)(=O)=O)nc2nc(Cl)[nH]c12`, the growth inhibition in assay [1] was 6.2%; in assay [2], -13.6%; in assay [3], -0.85%; in assay [4] it was -7.1%; in assay [5] it was 3.65%; in assay [6], -9.8%.
On to `Nc1nc(-c2ccco2)cc(-c2ccco2)n1`, for which the growth inhibition is -23.4% in assay [1]; -23.2% in assay [2]; -18.8% in assay [3]; 12.8% in assay [4]; -20.1% in assay [5]; -31.1% in assay [6].
Take `OCC1OC(OC2C(CO)OC(O)C(O)C2O)C(O)C(O)C1O` (centres undefined): the growth inhibition in assay [1] was 19.1%; in assay [2], 14.9%; in assay [3] it was 13.9%; in assay [4], 13.3%; in assay [5] it was 20.1%; in assay [6], 13.7%.
As for `CC1=NC(=Cc2cc(Br)cc(Br)c2)C(=O)N1n1c(-c2ccccc2)nc2ccccc2c1=O`, the growth inhibition was -13.2% in assay [1]; -15.8% in assay [2]; -1.65% in assay [3]; 0.95% in assay [4]; -24.7% in assay [5]; 2.7% in assay [6].
In the case of `COc1c2c(cc3c1C(CCCc1ccccc1)N(C)CC3)OCO2` (centres undefined), the growth inhibition in assay [1] is 22.4%; in assay [2], 7.6%; in assay [3], 30.7%; in assay [4], 11.5%; in assay [5], 9.75%; in assay [6] it was 28.6%.
With `Cc1c(C)c(C)c(CCc2c(C)c(C)c(C)c(C)c2C)c(C)c1C`, the growth inhibition in assay [1] is -16.8%; in assay [2], -1.25%; in assay [3], -0.9%; in assay [4] it was -16.5%; in assay [5], -4.15%; in assay [6], -12.3%.
For the compound `CCc1ccc(O)cc1O`, the growth inhibition in assay [1] is -18.4%; in assay [2] it was -12.9%; in assay [3] it was -43.1%; in assay [4], 10.7%; in assay [5], -30.6%; in assay [6] it was -4.6%.
As to `NC(=O)C(=Cn1c(=S)[nH]c2ccc([N+](=O)[O-])cc21)C(N)=O`, the growth inhibition in assay [1] is -10%; in assay [2], -40.9%; in assay [3], -9.9%; in assay [4], 11.7%; in assay [5], -22.6%; in assay [6] it was 31.9%.
`CC(CC(=O)c1ccccc1)[N+](=O)[O-]` (centres undefined): the growth inhibition in assay [1] was -10.6%; in assay [2] it was -6.35%; in assay [3] it was -3.3%; in assay [4] it was -12.6%; in assay [5] it was -7.85%; in assay [6] it was 15.8%.
`CCC1(C)OCCO1`: the growth inhibition in assay [1] is 0.5%; in assay [2], -13.5%; in assay [3], -12.1%; in assay [4] it was -29.9%; in assay [5] it was 1.05%; in assay [6], 2.2%.
In the case of `COCCC(=O)OCCC(C)OC` (centres undefined), the growth inhibition is 21.6% in assay [1]; -4.1% in assay [2]; 3.65% in assay [3]; 1.95% in assay [4]; -42.2% in assay [5]; -11.2% in assay [6].
For `CCOC(=O)/C=C/CCC(C)(C)COC(C)=O`, the growth inhibition was -10.1% in assay [1]; -1.4% in assay [2]; -36.9% in assay [3]; -49.8% in assay [4]; 0.05% in assay [5]; -31.9% in assay [6].
For the compound `COc1cc(C)c(C)c(OC(=O)c2c(C)c(C)c(OC)c(C)c2OC)c1C`, the growth inhibition in assay [1] was 10.3%; in assay [2], -17.1%; in assay [3], 11.3%; in assay [4], 8.9%; in assay [5], 23.6%; in assay [6] it was 16.1%.
In the case of `O=C(CCN1C(=O)c2ccccc2C1=O)Nc1c(I)cc(I)c(C(=O)O)c1I`, the growth inhibition in assay [1] was -4.6%; in assay [2], -11.7%; in assay [3], -20.6%; in assay [4], -20.2%; in assay [5] it was 8.65%; in assay [6], 6.8%.
For `CS(=O)(=O)OC1Cc2ccccc2C1`, the growth inhibition was 12.6% in assay [1]; -0.3% in assay [2]; -2.35% in assay [3]; -6.1% in assay [4]; -5% in assay [5]; 9.9% in assay [6].
In the case of `O=c1[nH]c(=O)c2cc(Cl)ccc2[nH]1`, the growth inhibition was 3.2% in assay [1]; 6.75% in assay [2]; -2.75% in assay [3]; -37% in assay [4]; 4.75% in assay [5]; 0.65% in assay [6].
As to `O=C(O)CCC1NCCCO1` (centres undefined), the growth inhibition was 1.85% in assay [1]; 3% in assay [2]; 3.7% in assay [3]; -35.1% in assay [4]; -4.15% in assay [5]; 0.75% in assay [6].
With `COC1=CC(=O)C2CC=CC(CC(=O)O)C2(C)C1=O` (centres undefined), the growth inhibition in assay [1] is -0.95%; in assay [2], -2.4%; in assay [3], -0.35%; in assay [4] it was -21.9%; in assay [5], 7.3%; in assay [6], 4.5%.
With `BrC(Br)(Br)Br`, the growth inhibition was 74% (active) in assay [1]; 12.6% in assay [2]; 31.8% in assay [3]; -19.6% in assay [4]; 27.4% in assay [5]; 57.2% in assay [6].
As for `O=C(O)C(=O)c1c(O)[nH]c2ccccc12`, the growth inhibition was 1.35% in assay [1]; -10.1% in assay [2]; 11.5% in assay [3]; -14.8% in assay [4]; -8% in assay [5]; 17.6% in assay [6].
Regarding `Cc1cc2cc3c(=O)[nH]c(=O)[nH]c3nc2cc1C`, the growth inhibition was -11.7% in assay [1]; 1.65% in assay [2]; -19% in assay [3]; -8.6% in assay [4]; -27.2% in assay [5]; -0.05% in assay [6].
In the case of `C=CCOC(=O)c1ccccc1`, the growth inhibition in assay [1] was 11.3%; in assay [2], 6.5%; in assay [3], 2.55%; in assay [4], 11.4%; in assay [5], -9.55%; in assay [6] it was -16.6%.
For `N#CCCC(CC#N)N1CCN(CCO)CC1` (centres undefined), the growth inhibition was -35.1% in assay [1]; -43.9% in assay [2]; -18.7% in assay [3]; -21.2% in assay [4]; -0.95% in assay [5]; -39.4% in assay [6].
Regarding `O=C(NCCO)c1c(O)c2ccccc2[nH]c1=O`, the growth inhibition in assay [1] is 2.8%; in assay [2], 0.2%; in assay [3] it was -6.05%; in assay [4] it was 12.9%; in assay [5] it was 6.55%; in assay [6], 2.9%.
As to `Nc1nc(N)c2nc(SC34CC5CC(CC(C5)C3)C4)c(N)nc2n1`, the growth inhibition was -1.6% in assay [1]; 2.05% in assay [2]; -7.1% in assay [3]; -20.8% in assay [4]; -3.65% in assay [5]; 1.4% in assay [6].
Consider `CC(=O)Nc1ccc(NCC(=O)Nn2cnc3ccc(S(=O)(=O)Nc4ccc(NC(C)=O)cc4)cc3c2=O)cc1`, for which the growth inhibition in assay [1] is 5.55%; in assay [2], -18.1%; in assay [3], 16.6%; in assay [4], 20.9%; in assay [5] it was -0.6%; in assay [6], 6.95%.
As for `CN(C)c1ccc(N=C(C#N)C(=O)c2ccccc2)cc1`, the growth inhibition was -4.3% in assay [1]; 17.6% in assay [2]; -6.7% in assay [3]; -21.6% in assay [4]; -15% in assay [5]; -12.2% in assay [6].
With `COc1cc(N(Cc2ccc3nc(OC)c(OC)nc3c2)Cc2ccc3nc(OC)c(OC)nc3c2)cc(OC)c1OC`, the growth inhibition was -29.8% in assay [1]; -23.6% in assay [2]; -19.4% in assay [3]; -6.4% in assay [4]; -20.4% in assay [5]; -14.6% in assay [6].
For the compound `O=C(O)C(Nc1ccc(Cl)cc1)c1ccccc1` (centres undefined), the growth inhibition is 1.7% in assay [1]; 3.25% in assay [2]; 18.9% in assay [3]; 6.5% in assay [4]; 8.1% in assay [5]; -22.6% in assay [6].
For the compound `CCC1(CC)C(=O)NN(C(=O)c2ccc(Cl)cc2)C1=O`, the growth inhibition in assay [1] was -4.9%; in assay [2], -22.9%; in assay [3], 28.4%; in assay [4], 7.15%; in assay [5] it was -5.6%; in assay [6], -37.5%.
For the compound `COC(=O)C1CCC(=O)N1Cc1cccs1` (centres undefined), the growth inhibition in assay [1] was -22.9%; in assay [2], -1.7%; in assay [3] it was -11.1%; in assay [4] it was 22.1%; in assay [5], 3.55%; in assay [6] it was -13.2%.
